About 450 (0.94%) of roughly 48,000 compounds were called active. About 19% were inconclusive and are not listed. For the sample, actives were picked, then their nearest neighbours and some compounds at random. Values without a mark were called inactive. Calls come from the whole dose curve; as a rule, active = well fitted inhibition curve with a large enough effect; inconclusive = small, poorly fitted or top-dose-only effect; inactive = no such curve, though single readings can be large or run the other way.
Test: Primary qHTS for Identification of Small Molecule Inhibitors of Huntingtin Promoter Activity; note: nearly all actives have a fitted effect of over 50% in size
Conditions: HEK293 HTT promoter firefly luciferase reporter (activity 0% = vehicle and -100% = no light), 24 h; series mostly up to 57.5 µM; activity change, negative = inhibition: at the top concentration
From the text: Assay Provider: Russell L. Margolis M.D.
Department Neurology, Johns Hopkins University School of Medicine, Baltimore, MD
Huntington's Disease (HD) is a neurodegenerative disorder caused by a CAG repeat expansion in exon 1 of huntingtin (HTT). While there are currently no disease-modifying treatments for HD, recent efforts have focused on development of nucleotide-based therapeutics to lower HTT expression. As an alternative to siRNA or oligonucleotide methods, we hypothesized that suppression of HTT expression might be accomplished by small molecules that either (1) directly decrease HTT expression by suppressing HTT promoter activity or (2) indirectly decrease HTT expression by increasing the promoter activity of HTT-AS, the gene antisense to HTT that appears to inhibit expression of HTT.
We developed and employed a high throughput screen for modifiers of HTT and HTT-AS promoter activity using luminescent reporter HEK293 cells; of the 52,041 compounds tested, we identified 898 replicable hits. We used a rigorous stepwise approach to assess compound toxicity and the capacity of the compounds to specifically lower huntingtin protein in 5 different cell lines, including HEK293 cells, HD lymphoblastoid cells, mouse primary neurons, HD iPSCs differentiated into cortical-like neurons, and HD hESCs. We found no compounds which were able to lower huntingtin without lowering cell viability in all assays, though the potential efficacy of a few compounds at non-toxic doses could not be excluded.
SEQUENCE No. (1, 2, 3, etc.); […] (e.g., Cells, Incubation, Reagent, etc.); VALUE and DESCRIPTION.
1; Reagent; 4 uL; 2,500 Hek293 luciferase reporter cells per wells
3; Compound; 23 nL; Control inhibitor / compound library
5; Reagent; 2.5 uL; Firefly Luc reagent; Dual-Glo Luciferase Reporter Assay System (Promega)
6; Time; 10 min; room temperature incubation
7; Detection; Luminescence; FLuc
NOTES (numbers refer to sequence above)
1; High-throughput screening, measuring luminescence from a Hek293 luciferase reporter, was performed in 1,536 well white-walled tissue-culture treated plates. 2,500 cells were plated in 4 µL of Opti-MEM per well using a Multidrop Combi Reagent Dispenser (ThermoFisher).
2; Assay plates were cultured for 24 hours.
3; Control inhibitor (PTC124; final concentration of 50 uM) and compound library (at final concentrations of 460 nM - 57.5 uM) were added to the assay plate using the Kalypsis Pintool Robotic System equipped with 1536 pinheads.
4; Cells were then incubated for 24 hours at 37 degrees C prior to luminescence measurements.
5; In all cases, luminescence was measured using the Dual-Glo Luciferase Reporter Assay System (Promega) following the manufacturer's instructions.
6; Room temperature incubation.
7; Luminescence signal was obtained using the PerkinElmer ViewLux plate reader. Results were normalized to vehicle control (0% activity) and zero RLU (-100% activity).
Potency is the fitted concentration of half-maximal effect.

SMILES	activity change, negative = inhibition	Potency
COc1cc(-c2noc(-c3ccc(N4CCCC4)c([N+](=O)[O-])c3)n2)cc(OC)c1OC	-12.2%	–
Cn1c(=O)c2c(SCC(=O)N3CCc4ccccc43)nc(-c3ccc(Cl)cc3)nc2n(C)c1=O	-7.37%	–
Cc1cc(O)c(C(c2ccccc2)N2CCN(c3ccccc3F)CC2)c(=O)n1Cc1ccco1 (stereo unspecified)	-5.4%	–
C[C@@H](NC(=O)c1ncnc(N)c1Cl)c1ncc(C(=O)Nc2cc(C(F)(F)F)c(Cl)cn2)s1	-16.3%	–
Cc1ccccc1CS(=O)(=O)CC1Nc2ccc(C(=O)NCc3ccc(Cl)cc3)cc2NC1=O (stereo unspecified)	-18.8%	–
CCCCNC(=O)CSc1nc2cc3c(cc2c(=O)n1CCCCCC(=O)NCc1ccc2c(c1)OCO2)OCO3	-6.32%	–
CC(=O)N1CCCc2cc(S(=O)(=O)Nc3ccc(Cl)cc3F)ccc21	-28.1%	–
COC(=O)c1cc(NC(=O)c2sc3ccccc3c2Cl)cc(C(=O)OC)c1	-2.04%	–
Cn1c(SCC(=O)N2CCCc3ccccc32)ncc(C(=O)Nc2ccc(F)cc2)c1=O	-4.61%	–
CC(C)CC(=O)NCC(c1ccc2c(c1)OCO2)N1CCN(c2ccc(F)cc2)CC1 (stereo unspecified)	-14.9%	–
CC(=O)c1cccc(Nc2ccc3cc(S(=O)(=O)N4CCC(C)CC4)ccc3n2)c1	-11.7%	–
Cc1ccc2c(c1)N(C(=O)Nc1ccc(Br)cc1F)CCO2	-0.729%	–
CC1CN(C(=O)N2CCC(C(=O)NCc3cccs3)CC2)c2ccccc2O1 (stereo unspecified)	-9.81%	–
Cc1ccc(NC(=O)c2cc(S(=O)(=O)NCCC3=CCCCC3)ccc2F)cc1C	–	28.2 µM (active)
O=C(c1ccc(Cl)cc1)n1nc(-c2cccnc2)nc1NCc1ccc(F)cc1	-12.9%	–
CCOc1cccc(CC(=O)N2CCc3c([nH]c4ccccc34)C2c2ccc(F)cc2)c1OCC (stereo unspecified)	-26.1%	–
CC1CN(C(=O)N2CCC(C(=O)NCc3ccco3)CC2)c2cc(Cl)ccc2O1 (stereo unspecified)	-15.5%	–
CSc1nc(-c2ccc(F)cc2)nc2c1Cc1c(CO)cnc(C)c1O2	-12.1%	–
O=C(/C=C/c1ccccc1)N1CCN(Cc2cc(=O)n3nc(-c4ccccc4F)sc3n2)CC1	-11.1%	–
Cc1ccc(C)n1-c1nnc(N2CCC(C(=O)NCc3ccc(F)cc3)CC2)s1	-27.7%	–
COC(=O)c1ccccc1NC(=O)c1ccc2c(=O)n3c(nc2c1)CCCCC3	10.1%	–
Cc1oc(-c2ccccc2F)nc1CN1CCC(C(=O)NCCc2ccc(Cl)cc2)CC1	-11.4%	–
COc1c(Cl)cc(Cl)cc1C(=O)Nc1cccc2cccnc12	-11.6%	–

SMILES	activity change, negative = inhibition	Potency
Cc1cc(-c2ccc(C)c(S(=O)(=O)N3c4ccccc4CC3C)c2)on1 (stereo unspecified)	–	14.1 µM (active)
Cn1c(=O)n(Cc2c(F)cccc2Cl)c(=O)c2c1nc1n2CCN1c1ccc(F)cc1	-1.17%	–
COc1ccccc1NC(=O)c1cc(C2CC2)nc2c1c(C)nn2-c1ccc(C)cc1	-10.5%	–
O=C(Nc1cc(C(F)(F)F)ccc1Cl)c1nc2ccccc2nc1N1CCCCC1	-3.65%	–
O=C(CCCn1c(=O)c2cccn2c2cccnc21)NCc1ccc(F)cc1	8.1%	–
Cc1ccc(CCNC(=O)Cn2c(-c3cccs3)cc3cc(F)ccc32)cc1	-11.7%	–
COc1ccc(Cn2ccn(Cc3cccc(OC)c3)c(=O)c2=O)cc1	-28.6%	–
CCN1CCN(CCCNC(=O)c2cnn(-c3ccc(C)cc3C)c2C2CCN(C(=O)OC(C)(C)C)CC2)CC1	-19.2%	–
Cc1ccc(Cl)cc1-n1ncc2c(N3CCC(C(N)=O)CC3)ncnc21	-30.7%	–
COc1ccc(NC(=O)c2ccc3nc(CCc4ccccc4)oc3c2)c(OC)c1	36.9%	–
COc1cccc(Nc2nc3ccccc3c3nncn23)c1	-14.9%	–
CCc1ccccc1NC(=O)Cn1c(=O)n(CC2CCC(C(=O)NCCc3ccccc3)CC2)c(=O)c2ccccc21 (stereo unspecified)	-7.23%	–
COc1ccc2c(c1)C=C(C(=O)NCc1cc(Br)ccc1OC)CO2	-23.7%	–
COc1cccc(-c2n[nH]c3c2C(c2cccc(O)c2)N(C)C3=O)c1 (stereo unspecified)	17.8%	–
Cc1ccc(C)n1-c1nnc(N2CCC(C(=O)NCc3ccccc3Cl)CC2)s1	-11.2%	–
COc1ccc(S(=O)(=O)N2CCCCC2)cc1C(=O)NC1CCS(=O)(=O)C1 (stereo unspecified)	-15.4%	–
CC(C)NC(=O)C1CCC(Cn2c(=O)c3sccc3n(Cc3ccc(F)cc3)c2=O)CC1 (stereo unspecified)	-5.63%	–
CC(=O)c1sc(N2C(=O)c3oc4ccccc4c(=O)c3C2c2ccc(C)cc2)nc1C (stereo unspecified)	-13.5% [at 11.5 µM]	–
CCCCCn1c(=O)[nH]c2cc(C(=O)Nc3cc(C)cc(C)c3)ccc2c1=O	-2.81%	–
COc1cccc(-n2c(=O)c3c(C)c(C(=O)N(C)C)sc3n(Cc3cccc(C)c3)c2=O)c1	-4.23%	–
COc1ccc(NC(=O)c2ccc3oc(=O)c(S(=O)(=O)c4ccc(F)cc4)cc3c2)c(OC)c1	–	11.2 µM (active)
COc1ccc(CCNC(=O)c2ccc3c(c2)sc2nc(-c4ccc(C)cc4)cn23)cc1OC	0.069%	–
Cc1cc2c(cc1S(=O)(=O)CCC(=O)NCc1ccccc1)OCC(=O)N2	-5.35%	–
